Results taken from PubChem BioAssay (NCI).
Compounds without any hit were thinned out: in the full panel of roughly 79,000, 15% have a hit. Calls of active or inactive are those of the source. No stated cut-off is given here; in the data, active means growth inhibition above about 70%; inactive means the rest.

Assay: NCI Yeast Anticancer Drug Screen. Data for the mec2-1 strain (AID 157)
Details: S. cerevisiae mec2-1 strain, at 50.0 µM, active compounds read high
In short: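 Vehicle-treated cultures served as reference for growth inhibition of compound-exposed mec2-1 yeast.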

Row | SMILES | growth inhibition
1 | OC1C(OCc2ccccc2)OC(COCc2ccccc2)C(OC2OC(COCc3ccccc3)C(OCc3ccccc3)C(OCc3ccccc3)C2OCc2ccccc2)C1OCc1ccccc1 (stereo not given) | -9.85% (inactive)
2 | Nc1nc2c(-c3ccc([N+](=O)[O-])cc3)nnn2c2cccc(Cl)c12 | -15.8% (inactive)
3 | C[C@H](CCC(=O)NCCS(=O)(=O)O)[C@H]1CC[C@H]2[C@@H]3CC[C@@H]4C[C@H](O)CC[C@]4(C)[C@H]3CC[C@]12C | -21.1% (inactive)
4 | Cc1cc2nc(/N=C/c3nc(O)c(C)[nH]3)[nH]c2cc1C | 22.4% (inactive)
5 | OCC1OC2OC(c3ccccc3)(c3ccc(OCc4ccccc4)nc3OCc3ccccc3)OC2C1O (stereo not given) | 2.6% (inactive)
6 | CCOC(=O)C(=CN1C/C(=C/C(C)=C/c2ccccc2)SC1=S)C(=O)OCC | 28.9% (inactive)
7 | COC(=O)/C=C\C1(CC(C)C)N=C(c2ccccc2)OC1=O (stereo not given) | 25.1% (inactive)
8 | S=c1[nH]c2ccccc2n2cccc12 | -7.15% (inactive)
9 | C=CCN(CC=C)c1ccccc1 | 5.6% (inactive)
10 | COC(=O)c1ccc([N+](=O)[O-])cc1C(=O)OC | -16.7% (inactive)
11 | CCCOC(=O)c1ccccc1C(=O)OC1CCCCC1 | -2.05% (inactive)
12 | Cc1nn(-c2nc(-c3ccc(Br)cc3)cs2)c(C)c1C | -4.9% (inactive)
13 | O=C(O)CC1CCCNC1 (stereo not given) | 1.95% (inactive)
14 | CC(=O)CC(=O)NC(C)(C)CC(C)(C)C | -41.9% (inactive)
15 | CC(CO)(NC(=O)c1ccccc1)C(=O)O (stereo not given) | 9.25% (inactive)
16 | FC(F)(F)C(F)(F)C(F)(F)C(F)(F)C(F)(F)C(F)(F)C(F)(F)c1noc(C(F)(F)C(F)(F)C(F)(F)C(F)(F)C(F)(F)C(F)(F)C(F)(F)F)n1 | 6.5% (inactive)
17 | CC(=O)N1C(NN(C)C)CCN1c1ccccc1 (stereo not given) | -28.9% (inactive)
18 | C=CCN(CC=C)C(=O)Nc1cccc2c(NC(=O)N(CC=C)CC=C)cccc12 | -23.6% (inactive)
19 | [CH2+][B-]1(C)n2cc(Br)c[n+]2[B-](C)(C)[n+]2cc(Br)cn21 | 16.8% (inactive)
20 | CN(C)CCCN1c2ccccc2Sc2ccc3ccccc3c21 | -3.45% (inactive)

Row | SMILES | growth inhibition
21 | Cn1c2c(c3ccccc31)CCCC2 | -14.8% (inactive)
22 | CC(C)=C1CCC(CN2CCCC2)C1=O (stereo not given) | 13.4% (inactive)
23 | COc1ccc2c(c1)c1c3c(ccc4ncn2c43)N(CCN(C)C)CCN=1 | -26.1% (inactive)
24 | O=C(NN1C(=O)CSC1c1ccc(F)cc1)c1ccncc1 (stereo not given) | 1.1% (inactive)
25 | CCOC(=O)NC(Nc1ccc(F)cc1F)(C(F)(F)F)C(F)(F)F | -23.4% (inactive)
26 | CCN(CC)CC1CCCCCCCCCCC1=O (stereo not given) | -17.9% (inactive)
27 | O=C(CC(O)(C(F)(F)F)C(F)(F)F)c1cccc(S(=O)(=O)N2CCOCC2)c1 | 5.9% (inactive)
28 | CC(=O)Nc1cc2c(cc1Br)-c1ccccc1C2=O | -3.5% (inactive)
29 | CCN1C(=NCCO)NS(=O)(=O)c2ccccc21 | 3.4% (inactive)
30 | O=C(CCCCCC(=O)CC(=O)CCc1ccccc1)CC(=O)CCc1ccccc1 | 36.4% (inactive)
31 | NC(N)=N/N=C/C(=N\N=C(N)N)C(O)CO (stereo not given) | -4.45% (inactive)
32 | S=C(Nc1ccccc1)Nc1nc(-c2ccccc2)c(N=Nc2ccc(Cl)cc2)s1 | 2.6% (inactive)
33 | COc1cccc(C(Nc2nncs2)Nc2nncs2)c1 | -9.2% (inactive)
34 | c1ccc(OCCSCCCCCCCCCCSCCOc2ccccc2)cc1 | -11.8% (inactive)
35 | Clc1ccc2nc(/C=C/c3ccccc3)cnc2c1 | 11.2% (inactive)
36 | COc1ccc(C2C(C#N)=C(N)NC(=O)C2C(N)=O)cc1 (stereo not given) | -11.8% (inactive)
37 | O=C1/C(=C/c2ccccc2)CN(C(=O)CCN2CCOCC2)C/C1=C\c1ccccc1 | 7.15% (inactive)
38 | CCN(CC)CCN1C(=O)c2c(c(-c3ccccc3)c3ccccc3c2-c2ccccc2)C1=O | 35.2% (inactive)
39 | CC(C)N(C(=O)C12C3C4C5(C(=O)O)C(C1C35I)C42C(=O)O)C(C)C (stereo not given) | 11.1% (inactive)
40 | CN(C1c2ccccc2Oc2ccccc21)S(=O)(=O)c1ccc([N+](=O)[O-])cc1 | -2.7% (inactive)

Assay: NCI Yeast Anticancer Drug Screen. Data for the sgs1 mgt1 strain (AID 161);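 further: 0% = growth of cultures given vehicle only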
Details: S. cerevisiae sgs1 mgt1 strain, at 50.0 µM, active compounds read high
In short: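 Read-out: growth inhibition vs vehicle controls. Cells: mutant yeast strain deficient in DNA damage repair.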

Row | SMILES | growth inhibition
41 | OC1C(OCc2ccccc2)OC(COCc2ccccc2)C(OC2OC(COCc3ccccc3)C(OCc3ccccc3)C(OCc3ccccc3)C2OCc2ccccc2)C1OCc1ccccc1 (stereo not given) | -13.8% (inactive)
42 | Nc1nc2c(-c3ccc([N+](=O)[O-])cc3)nnn2c2cccc(Cl)c12 | -18.4% (inactive)
43 | C[C@H](CCC(=O)NCCS(=O)(=O)O)[C@H]1CC[C@H]2[C@@H]3CC[C@@H]4C[C@H](O)CC[C@]4(C)[C@H]3CC[C@]12C | 5.65% (inactive)
44 | Cc1cc2nc(/N=C/c3nc(O)c(C)[nH]3)[nH]c2cc1C | 59% (inactive)
45 | OCC1OC2OC(c3ccccc3)(c3ccc(OCc4ccccc4)nc3OCc3ccccc3)OC2C1O (stereo not given) | 0.6% (inactive)
46 | CCOC(=O)C(=CN1C/C(=C/C(C)=C/c2ccccc2)SC1=S)C(=O)OCC | 11.7% (inactive)
47 | COC(=O)/C=C\C1(CC(C)C)N=C(c2ccccc2)OC1=O (stereo not given) | 15.8% (inactive)
48 | S=c1[nH]c2ccccc2n2cccc12 | 27.4% (inactive)
49 | C=CCN(CC=C)c1ccccc1 | 25.4% (inactive)
50 | COC(=O)c1ccc([N+](=O)[O-])cc1C(=O)OC | -42.1% (inactive)
51 | CCCOC(=O)c1ccccc1C(=O)OC1CCCCC1 | 9.2% (inactive)
52 | Cc1nn(-c2nc(-c3ccc(Br)cc3)cs2)c(C)c1C | -9.95% (inactive)
53 | O=C(O)CC1CCCNC1 (stereo not given) | -13.7% (inactive)
54 | CC(=O)CC(=O)NC(C)(C)CC(C)(C)C | -31.8% (inactive)
55 | CC(CO)(NC(=O)c1ccccc1)C(=O)O (stereo not given) | 22.5% (inactive)
56 | FC(F)(F)C(F)(F)C(F)(F)C(F)(F)C(F)(F)C(F)(F)C(F)(F)c1noc(C(F)(F)C(F)(F)C(F)(F)C(F)(F)C(F)(F)C(F)(F)C(F)(F)F)n1 | -5.4% (inactive)
57 | CC(=O)N1C(NN(C)C)CCN1c1ccccc1 (stereo not given) | 13.6% (inactive)
58 | C=CCN(CC=C)C(=O)Nc1cccc2c(NC(=O)N(CC=C)CC=C)cccc12 | -17.5% (inactive)
59 | [CH2+][B-]1(C)n2cc(Br)c[n+]2[B-](C)(C)[n+]2cc(Br)cn21 | 8.05% (inactive)
60 | CN(C)CCCN1c2ccccc2Sc2ccc3ccccc3c21 | -43% (inactive)

Row | SMILES | growth inhibition
61 | Cn1c2c(c3ccccc31)CCCC2 | 1.4% (inactive)
62 | CC(C)=C1CCC(CN2CCCC2)C1=O (stereo not given) | 17.4% (inactive)
63 | COc1ccc2c(c1)c1c3c(ccc4ncn2c43)N(CCN(C)C)CCN=1 | -9.25% (inactive)
64 | O=C(NN1C(=O)CSC1c1ccc(F)cc1)c1ccncc1 (stereo not given) | 4.15% (inactive)
65 | CCOC(=O)NC(Nc1ccc(F)cc1F)(C(F)(F)F)C(F)(F)F | -15.7% (inactive)
66 | CCN(CC)CC1CCCCCCCCCCC1=O (stereo not given) | -32.7% (inactive)
67 | O=C(CC(O)(C(F)(F)F)C(F)(F)F)c1cccc(S(=O)(=O)N2CCOCC2)c1 | 8.5% (inactive)
68 | CC(=O)Nc1cc2c(cc1Br)-c1ccccc1C2=O | 15.4% (inactive)
69 | CCN1C(=NCCO)NS(=O)(=O)c2ccccc21 | -25.4% (inactive)
70 | O=C(CCCCCC(=O)CC(=O)CCc1ccccc1)CC(=O)CCc1ccccc1 | 53.5% (inactive)
71 | NC(N)=N/N=C/C(=N\N=C(N)N)C(O)CO (stereo not given) | 1.85% (inactive)
72 | S=C(Nc1ccccc1)Nc1nc(-c2ccccc2)c(N=Nc2ccc(Cl)cc2)s1 | 22.2% (inactive)
73 | COc1cccc(C(Nc2nncs2)Nc2nncs2)c1 | -8.45% (inactive)
74 | c1ccc(OCCSCCCCCCCCCCSCCOc2ccccc2)cc1 | -25.6% (inactive)
75 | Clc1ccc2nc(/C=C/c3ccccc3)cnc2c1 | 13.3% (inactive)
76 | COc1ccc(C2C(C#N)=C(N)NC(=O)C2C(N)=O)cc1 (stereo not given) | -16.8% (inactive)
77 | O=C1/C(=C/c2ccccc2)CN(C(=O)CCN2CCOCC2)C/C1=C\c1ccccc1 | 73% (active)
78 | CCN(CC)CCN1C(=O)c2c(c(-c3ccccc3)c3ccccc3c2-c2ccccc2)C1=O | 21.6% (inactive)
79 | CC(C)N(C(=O)C12C3C4C5(C(=O)O)C(C1C35I)C42C(=O)O)C(C)C (stereo not given) | -13.3% (inactive)
80 | CN(C1c2ccccc2Oc2ccccc21)S(=O)(=O)c1ccc([N+](=O)[O-])cc1 | 6% (inactive)
